Molecules are shown by their SMILES. About 83,000 compounds went through this panel and 20% of them were active in at least one assay; those are over-represented in the sample as a whole.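 Plates (96-well) were seeded with cells, treated with compound at one concentration, and incubated for 48 hours before percent growth was determined.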 Values without a mark were called inactive. Activity calls are given as the source filed them.

This assay has as its system OVCAR-5 ovarian. As to the kind of experiment: NCI-60 one-dose screen, 48 h (100 = growth as untreated, 0 = no growth, -100 = all killed). Conditions: 10 µM unless noted. On the procedure:
Growth inhibition of the OVCAR-5 human tumor cell line is measured as a screen for anti-cancer activity. Cells are grown in 96 well plates and exposed to the test compound for 48 hours. Compounds are tested at a single concentration, which is 10^-5 M for most compounds. The reported endpoint is percent growth (GI% or GIPRCNT), where numbers from 0 - 100% represent growth inhibition, and numbers from -100% - 0 represent cell death. For example, a value of 40 represents 60% growth inhibition. A value of 0 means no net growth occurred over the course of the experiment. A value of -40 indicates 40% of cells at the beginning of the experiment died by the end of the experiment. A value of -100 means all cells are dead at the end of the experiment.
NCI-60 Human Tumor Cell Lines Screen was performed using the standard one-dose NCI protocol, which is described in more detail at https://dtp.cancer.gov/discovery_development/nci-60/default.htm.
Compounds with GIPRCNT values below 10 were considered active. Activity score was based on GIPRCNT using the following formula: […]
Score is 0 for GIPRCNT values of 100 or above, 50 for GIPRCNT values of 0, and 100 for GIPRCNT values of -100.
As for `O=C(CSc1nc(-c2ccccc2)[nH]c1S(=O)(=O)c1ccccc1)NC1CC1`, the growth is 109%.

For `COc1cc(/C=C/C(=O)c2cccc(Nc3nc(Nc4ccccc4)nc(Nc4ccccc4)n3)c2)cc(OC)c1OC`, the growth was 78.8%.

Consider `COc1cc(-c2nc(SCCC(C)C)nc(Nc3ccccc3Cl)c2C#N)cc(OC)c1OC`, for which the growth is 89.7%.

Regarding `CC(C)CCNC(=O)Cn1cccc(NC(=O)OCc2ccccc2)c1=O`, the growth was 127%.

Turning to `CC1(c2ccccc2O)NN=C(/N=C/c2cccc([N+](=O)[O-])c2)N1C(Cc1c[nH]c2ccccc12)C(=O)O` (stereo not given), the growth was 106%.

In the case of `CCCCC(=O)Nc1ncc(Cc2ccc(Cl)cc2)s1`, the growth is 73.9%.

Turning to `CN(C)CCNC(=O)c1cccc(-c2cnc3ccc(-c4ccc5c(c4)OCO5)nn23)c1`, the growth was 89.3%.

For `O=C(O)CCCN1C(=O)/C(=C/C(Cl)=C/c2ccccc2)SC1=S`, the growth is 59%.

As for `CCOC(=O)c1cnc2ccccc2c1Cl`, the growth was 98.3%.

Take `Cn1c(O)c(C=NCCN=Cc2c(O)n(C)c(=O)n(C)c2=O)c(=O)n(C)c1=O`: the growth was 83.7%.

On to `O=C(c1ccccc1)C1C(=O)N2C(=S)N(c3ccccc3)C(=O)C2C1c1ccc(Cl)cc1` (stereo not given), for which the growth was 102%.

With `c1cnc2[nH]cc(-c3csc(-c4cn(CCCN5CCOCC5)c5ccccc45)n3)c2c1`, the growth is 62.1%.

`O=c1oc2ccccc2cc1C1=NN=C(SCc2ccccc2)SC1`: the growth was 105%.

Turning to `Cc1ccc(-c2nc(N3CCNCC3)c3oc(-c4ccccc4)nc3n2)cc1`, the growth was 14.7%.

`O=S(=O)(Nc1ccc(Cl)cc1)c1ccc(-c2cnc(C3CC3)o2)cc1`: the growth is 43.9%.

On to `CCOC(=O)C1=NN(c2ccccc2)C(=O)/C1=C\N1C(=O)CC(=O)NC1=S`, for which the growth was 104%.

Turning to `COc1ccc(NC(=O)c2sc3nc(C)c(C(=O)/C=C/c4cccc(OC)c4)cc3c2N)cc1`, the growth was 59.6%.

Take `COc1ccc2[nH]cc(C(c3cc(F)cc(F)c3)c3c[nH]c4ccc(OC)cc34)c2c1`: the growth was 85%.

`C=C(C)[C@@H]1CC[C@]2(C)[C@H](CC=C3[C@@H]4[C@H](C)[C@@H](C)CC[C@]4(CO)CC[C@]32C)[C@@]1(C)CCCN`: the growth is 60.6%.

Regarding `CCOC(=O)C(=Cc1cccc(Br)c1)C(=O)OCC`, the growth was 42.9%.

As to `N#C/C(=C/c1ccc([N+](=O)[O-])cc1)n1nnc2cc(F)c(F)cc21`, the growth is 108%.

In the case of `O=C(c1ccc(Cl)cc1)N1CCN(c2ccnc3cc(Cl)ccc23)CC1`, the growth was 93%.

On to `O=[N+]([O-])C1C(c2ccccc2)C12c1ccccc1-c1ccccc12` (stereo not given), for which the growth is 23.9%.

On to `CC(=O)[C@@H]1CCC=C2CC[C@]3(C)[C@@H](CC[C@@H]4[C@@]5(C)CCCNC(C)(C)[C@@H]5CC[C@]43C)[C@H]21`, for which the growth is 16.8%.

Take `CCn1cc(C(=O)N/N=C/c2cccs2)c(=O)c2cc(F)c(N3CCNC(C)C3)c(F)c21` (stereo not given): the growth is 67.2%.

Consider `CCN(CC)CCNC(=O)c1cn2ncnc(Oc3ccc(NC(=O)Nc4ccc(Cl)c(C(F)(F)F)c4)c(F)c3)c2c1C`, for which the growth is 54.6%.

Regarding `O=C(CSc1nnc2n1S(=O)(=O)c1ccccc1N2c1ccccc1)Nc1nc2ccc(F)cc2s1`, the growth is 94.7%.

On to `CCCCOC(=O)OCc1cc(=O)c(O)co1`, for which the growth was 102%.

Regarding `CCOC(=O)c1cc(-c2ccc([N+](=O)[O-])cc2)n(-c2ccc(C(=O)O)c(O)c2)c1C`, the growth was 114%.

As to `COC(=O)c1c2c(c(C)[n+]([O-])c1C)C(=O)C=C(NCc1ccc(Br)cc1)C2=O`, the growth is -82.8% (active).

Take `CCOP(=O)(OCC)c1nc(-c2ccccc2)oc1NCc1cccnc1`: the growth is 101%.

As to `C#COc1cccc(Nc2ncnc3ncc(NC(=O)CCl)cc23)c1`, the growth is 31.5% [6.25 µM].

With `Cc1nnc(NC(=O)c2nc(S(=O)(=O)Cc3ccc(F)cc3)ncc2Cl)s1`, the growth was 85.6%.

Take `CO[C@]12C=C/C(=C(/C(=O)OCc3cccnc3)C(=O)CCCCCCCC[C@@]3(OC)C=C/C(=C(/C(=O)OCc4cccnc4)C(=O)CCCCCCCC1)O3)O2`: the growth is -5.24% (active).

Regarding `CC[C@@H](C(=O)[C@@H](C)[C@@H](O)[C@H](C)[C@@H]1O[C@@H]([C@@H](CC)C(=O)NCCc2ccc(F)cc2)CC[C@@H]1C)C1O[C@]2(C=CC(=O)[C@]3(CC[C@@](C)([C@H]4CC[C@](O)(CC)[C@H](C)O4)O3)O2)[C@H](C)C[C@@H]1C` (stereo not given in full), the growth is 67.7%.

With `Cc1cc(Cl)ccc1Nc1nc(C(F)(F)F)ccc1C(=O)N/N=C/c1ccc([N+](=O)[O-])cc1`, the growth was -18.6% (active).

In the case of `COP(=O)(OC)C(C)(C)CC(=O)CC(C#N)(C#N)C(C#N)C#N`, the growth is 94.4%.

In the case of `O=C(O)c1[nH]c(=O)[nH]c(=O)c1[N+](=O)[O-]`, the growth is 126%.

With `Fc1cccc(CNc2c3ccccc3nc3ccccc23)c1F`, the growth is 73.3%.

As for `O=C1c2cccc3cccc(c23)C(=O)N1N1C(=O)c2cccc3c(N4CCOCC4)ccc(c23)C1=O`, the growth is 97.1%.

These data come from PubChem BioAssay (NCI).
